Screening data from PubChem.
IL1B secr inh: blocks inflammasome-driven IL-1 beta release | activity change, % at 57.5 µM | actives 4.7% (n = 360,000) | THP-1 LPS/ATP IL-1B secretion, AlphaLISA, 16 h; active compounds read low; in the data active = activity change below about -50%; inconclusive = mostly about -30% to -49%
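THP-1 cells pretreated 1 hr with compounds (up to 57.5 uM final), then stimulated with LPS (250 ng/mL final) plus ATP (1.25 mM final); secreted IL-1B measured by AlphaLISA after 16 hr, decreased signal indicating inhibition.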
ELG1 repair inh: ELG1-dependent DNA repair inhibition. HEK293T ELG1-luciferase reporter, luminescence, 16 h; DNA damage induced by 5-fluorouridine. Potency, µM (doses to about 46.1 µM), inactives show at the top dose activity change, negative = inhibition, most hits filed as inhibitors. actives 2.3% (n = 330,000). AID 504467; also: potency is read from the fitted curve at half-maximal effect; nearly all actives have a fitted effect of over 55% in size
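Step one: seed 2,000 cells per well. Step two: pin-transfer compound or DMSO alongside 5-fluorouridine. Step three: incubate 16 hr, 37 °C, 5% CO2. Step four: add ONE-Glo, wait 30 min, read luminescence.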
Giardia kill: Giardia lamblia killing. Giardia lamblia trophozoite viability. activity change, % at 7.66 µM, hits read low. actives 0.15% (n = 340,000); in the data active = activity change below about -80%; inconclusive = between about -30% and that limit;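 also: parasites exposed to compound for two days anaerobically before the ATP read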
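Giardia lamblia trophozoites (100 cells/well) were incubated with compounds for 48 h at 37 deg C under anaerobic conditions. Viability was read as ATP content by one-step luminescence after 15-30 min at room temperature.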
DT40 TDP1 no CPT: qHTS for Inhibitors of human tyrosyl-DNA phosphodiesterase 1 (TDP1): qHTS in cells in absence of CPT | DT40 Tdp1-/- hTDP1 cells, no CPT, ATP luminescence, 48 h | Potency, µM (titrated, usually from 46.2 µM), for inactives: top-dose activity change, negative = growth inhibition, usual class: inhibitors | actives 15% (n = 420,000); also: potency is read from the fitted curve at half-maximal effect; nearly all actives have a fitted effect of over 55% in size
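Readout: luminescence from CellTiter-Glo after 30 min in the dark at RT. Cells: DT40 Tdp1-/- with stable hTDP1, 400/well. Exposure: compounds alone, ≥48 hr, 37 °C.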
TDP1 cell CPT: growth inhibition of DT40 Tdp1-/-;hTDP1 cells with camptothecin (screen for TDP1 inhibitors). chicken DT40 Tdp1-/-;hTDP1 cells + 20 nM CPT, ATP luminescence, 48 h. Potency, µM (top dose mostly 46.2 µM), without a hit: top-dose activity change, negative = growth inhibition, actives largely listed as inhibitors. AID 686979. actives 12% (n = 420,000); also: potency is read from the fitted curve at half-maximal effect; nearly all actives have a fitted effect of over 55% in size
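Chicken DT40 Tdp1-/- cells complemented with human TDP1, 400 cells/well, exposed to compounds plus 20 nM camptothecin for at least 48 h at 37 C; viability read as ATP content by CellTiter-Glo luminescence.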
TDP1 inh: TDP1 (human) enzyme inhibition. Q9NUW8. recombinant TDP1, AlphaScreen DNA substrate cleavage. actives 0.28% (n = 350,000). Potency, µM (titrated, usually from 130 µM), for the others: at the highest dose activity change, negative = inhibition, hits mostly inhibitors; also: potency is read from the fitted curve at half-maximal effect; nearly all actives have a fitted effect of over 40% in size
Target sequence (Q9NUW8 whole entry, looked up): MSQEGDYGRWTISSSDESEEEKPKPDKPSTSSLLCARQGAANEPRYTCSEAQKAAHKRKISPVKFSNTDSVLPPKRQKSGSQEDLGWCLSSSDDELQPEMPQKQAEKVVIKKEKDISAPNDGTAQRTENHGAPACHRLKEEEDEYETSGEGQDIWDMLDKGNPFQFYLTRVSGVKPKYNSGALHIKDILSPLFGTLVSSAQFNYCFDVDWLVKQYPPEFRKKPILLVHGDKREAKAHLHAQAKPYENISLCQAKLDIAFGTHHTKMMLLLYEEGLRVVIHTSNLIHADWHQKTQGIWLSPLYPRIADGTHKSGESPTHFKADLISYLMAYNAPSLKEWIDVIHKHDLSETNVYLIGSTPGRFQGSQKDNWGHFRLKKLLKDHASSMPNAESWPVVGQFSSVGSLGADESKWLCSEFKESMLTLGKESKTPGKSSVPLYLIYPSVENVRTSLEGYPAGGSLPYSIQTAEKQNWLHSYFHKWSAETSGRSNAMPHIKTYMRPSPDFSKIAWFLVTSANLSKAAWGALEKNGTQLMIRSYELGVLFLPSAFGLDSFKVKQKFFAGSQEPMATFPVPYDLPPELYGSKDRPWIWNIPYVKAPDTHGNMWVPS
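Here, a 5' biotin and 3' phosphotyrosine-FITC DNA oligonucleotide reports Tdp1 activity: intact substrate bridges AlphaScreen beads, while cleavage leaves a 3' phosphate and drops signal. All incubations at room temperature.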
Starred values were filed as active, the others as inactive; ? = inconclusive; · = not tested or not shown; [ ] = dose if it differs, or a comment. A selection: hits, their analogues and other compounds. The true share with any hit is near 19%. Unless noted, calls follow the shape of the dose curve; as a rule, active = well fitted curve in the direction sought with a large enough effect; inconclusive = small, poorly fitted or top-dose-only effect, or another doubt; inactive = no such curve, though single readings can be large; an effect the other way counts as inactive or inconclusive. % is scaled to controls: 0 for no effect and ±100 for the full control effect.

SMILES	IL1B secr inh	ELG1 repair inh	Giardia kill	DT40 TDP1 no CPT	TDP1 cell CPT	TDP1 inh
Cc1cccc(NS(=O)(=O)c2cc(C(=O)OC(C)C(=O)NCc3ccc4c(c3)OCO4)ccc2C)c1 (centres undefined)	0	23µM*	9	16µM*	18µM*	-3%
COc1ccc(CCc2nnc(CCC(=O)NCc3cc(C(C)C)no3)o2)cc1	21	?	6	-12%	1%	4%
CCCCC(=O)NC1(C(F)(F)F)C(=O)Nc2c1c(=O)[nH]c(=O)n2-c1ccc(F)cc1 (centres undefined)	·	·	·	-1%	2%	12%
CC(C)CC(=O)Nc1ccc(S(=O)(=O)NCc2ccco2)cc1	56	-12%	-4	?	-15%	-14%
Oc1cc(-c2cccs2)cc2c1OCCN(Cc1cn[nH]c1-c1ccc(Cl)cc1)C2	·	·	·	?	18µM*	·
O=S(=O)(c1cccc(Cl)c1)N1CCSc2ccccc21	18	?	5	-4%	-12%	-9%
O=C(COc1ccccc1F)N1CCCc2ccccc21	18	22%	19	-1%	-5%	·
COc1ccccc1Cc1c(C(C)(C)C)nc2cc(C)c(Br)c(C)n12	67	·	·	16µM*	26µM*	·
Cc1ccc(-n2c(SCC(=O)NCC3CCCO3)nc3n[nH]c(C)c3c2=N)cc1Cl (centres undefined)	-18	?	-16	9.2µM*	9.2µM*	6%
O=S(=O)(Nc1cc(O)cc2cccnc12)c1ccc(Cl)s1	·	·	·	·	·	23%
OCC[C@@H]1C[C@@H](O)[C@H](O)[C@]2(CCc3ccccc3O2)O1	15	-8%	5	-16%	?	·
CC(C)c1ccc(NC(=O)C2(C)Cc3ccccc3C(=O)O2)cc1 (centres undefined)	·	·	·	?	?	0%
CCc1oc2ccccc2c1C(=O)c1cc(I)c(O)c(I)c1	·	·	·	?	?	4%
COc1cc(CCC(=O)Nc2cccc(S(=O)(=O)N(C)C)c2)cc(OC)c1OC	8	?	-10	26µM*	?	6%
N#Cc1ccc(C23CC4(C2)[C@H](CN(P(=O)(c2ccccc2)c2ccccc2)[C@@H]4c2ccccc2)C3c2ccc(Cl)nc2)cc1 (some centres undefined)	?	?	-12	?	23µM*	12%
COc1ccc(NC(=O)c2ccc(S(=O)(=O)N(C)c3ccccc3)cc2)cn1	-30	10µM*	-10	?	15µM*	4%
CC#CCN1c2ccccc2[C@]23C[C@@H](C(=O)OC)N(C(=O)c4ccc(Br)cc4)C2=NC(C(=O)OC)=C(C(=O)OC)[C@H]13	-6	·	13	18µM*	21µM*	16%[12.3 µM]
Cc1ccc(CS(=O)Cc2ccc(C(=O)NCc3ccc4c(c3)OCO4)o2)cc1 (centres undefined)	-16	0%	-12	-7%	?	3%
COc1cc(O)c(C(CCN2CCN(c3ccccc3)CC2)c2cc(OC)c(OC)c(OC)c2)c(OC)c1 (centres undefined)	-7	-12%	-3	23µM*	21µM*	24%
O=C(CCCc1ccccc1)Nc1ccccc1[N+](=O)[O-]	4	?	-19	21µM*	10µM*	·
Cc1cc(C(=O)NC2CCCCC2)c(C)n1-c1ccc(F)cc1	-83*	?	-18	?	?	0%
COc1ccc(N2CCN(C(c3nnnn3CCc3ccccc3)C(C)C)CC2)cc1 (centres undefined)	-23	?	8	18µM*	13µM*	3%
COc1cccc(-n2c(SCC(=O)Nc3ccc4c(c3)CCC4)nc3ccccc3c2=O)c1	1	-8%	8	9.2µM*	?	3%
COc1ccc(C)cc1NC(=O)Cc1csc(NC(=O)Nc2ccccc2OC)n1	39	·	·	16µM*	?	·
COc1cc(S(=O)(=O)N2CCOCC2)cc(C(=O)OCC(=O)NCc2ccco2)c1OC	9	8%	-10	1%	-6%	1%
SMILES	IL1B secr inh	ELG1 repair inh	Giardia kill	DT40 TDP1 no CPT	TDP1 cell CPT	TDP1 inh
COc1ccc(CNC(=O)CN(C(=O)CCC(=O)Nc2ccccn2)c2ccc3c(c2)OCO3)cc1	-13	9%	-14	-24%	-5%	6%
COC(=O)c1c(C)[nH]c(C(=O)C(C)OC(=O)c2ccco2)c1C (centres undefined)	0	8%	21	?	-27%	2%
COc1cccc(NC(=O)Cn2c(=O)n(-c3ccc(C)cc3)c(=O)c3ccc(C(=O)NCc4ccco4)cc32)c1	·	·	·	?	16µM*	-2%
CC(NC(=O)CN(C)Cc1nc2ccccc2c(=O)[nH]1)c1ccccc1 (centres undefined)	21	24%	1	3%	-5%	13%
CC1(c2ccc(Cl)cc2)NC(=O)N(CC(=O)NCc2ccc(F)cc2)C1=O (centres undefined)	-14	?	2	-15%	7%	-1%
COC(=O)C1=C(C)N(Cc2ccccc2)C(=NCc2cc(OC)c(OC)c(OC)c2)N[C@H]1c1cccc(F)c1	?	?	-6	8.2µM*	12µM*	·
COc1cccc(OCCSc2nc3ccccc3n2CC(=O)N2CCCCC2)c1	·	·	·	?	?	14%
CC(=O)c1c(C)[nH]c(C(=O)COC(=O)CN2C(=O)C3CCCCC3C2=O)c1C (centres undefined)	18	?	18	0%	?	-2%
COc1ccc(CCNC(=O)CSc2nnc(-c3ccccc3)c3ccccc23)cc1OC	0	?	14	?	16µM*	7%
CC(C)CC(=O)Nc1ccc(C(=O)NNC(=S)NC(=O)C2CCCCC2)cc1	29	3%	-5	16µM*	15µM*	14%
CN1CCc2c(OCC(=O)N3CCCc4ccccc43)cccc2C1=O	1	-29%	-27	29µM*	-25%	1%
COc1ccc(C(C)(C)C)cc1NC(=O)CN1C(=O)C(=O)N(Cc2ccco2)C1=O	4	11%	-6	2%	1%	4%
COc1cccc(/C=C2\SC(=S)N(N3CCOCC3)C2=O)c1OC	5	?	4	-9%	3%	11%
Cc1cccc(C(=O)NNC(=O)C2CCCCC2)c1O	18	·	·	23µM*	?	·
OC(CN1CCCCC1)c1ccccc1 (centres undefined)	·	·	·	3%	0%	·
O=C1CC(SC(=Nc2ccccc2)Nc2ccccc2)C(=O)N1c1ccc(Cl)cc1 (centres undefined)	15	10%	-4	?	?	3%
COc1ccc(OC)c(C(=O)Cn2c3[n+](c4ccc(C(F)(F)F)cc42)CCCCC3)c1	-5	?	-3	5.8µM*	5.2µM*	-3%
CNC(=O)c1ccc(NC(=O)Cc2ccc(S(=O)(=O)N3CCOCC3)s2)cc1	0	0%	-29	-21%	-2%	3%
C[N+]1(CC(=O)c2cccc([N+](=O)[O-])c2)CCOCC1	·	·	·	0%	-5%	·
S=C(c1ccc(-c2ccc(Cl)cc2)o1)N1CCCCC1	-52*	?	-2	?	?	7%
CC(=O)Nc1ccc(NC(=O)C2CCC(N3C(=O)C4C5C=CC(C6CC56)C4C3=O)CC2)cc1 (centres undefined)	20	10%	-19	-12%	-9%	2%
O=C(CSc1nnc(-c2c[nH]c3ccccc23)n1C1CC1)NC1CCS(=O)(=O)C1 (centres undefined)	11	·	·	-8%	-20%	·
